Targets with a hit are over-represented here; the source holds about 8,800 in all. About 0.5% of all pairs of compound and target were hits.
Experiments:
Assay in all cases: log2 fold change, soluble protein after heating vs DMSO (PISA); higher = thermal stabilisation; K562 lysate, 10 uM; active = over 0.2 and 3.5 SD of the protein, either way, in both replicates (recomputed)
ibrutinib = compound: C=CC(=O)N1CCC[C@@H](n2nc(-c3ccc(Oc4ccccc4)cc3)c3c(N)ncnc32)C1 [ibrutinib]
Summary of the method: (§1)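 Log-two fold change in thermal stability relative to solvent controls is reported from duplicates. For each sample, crude K562 extract from dounce-homogenised pellets in PBS pH 7.4 with 1 mM MgCl2, at 1 mg/mL protein, was treated with 10 μM compound for 30 min. Aliquots heated for 3 min across 48°C-58°C were pooled, brought to 0.5% NP-40 at 4°C and cleared at 21,000xg for 90 min. The supernatant was quantified by TMTpro 16plex LC-MS/MS with channel sums equalised.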

[1] = compound: CC(=O)c1cnc2ccc(-c3cc(Cl)c(O)c(Cl)c3)nc2c1N[C@H]1CC[C@H](CN(C)C)CC1
Summary of the method: as §1

ralimetinib = compound: CC(C)(C)Cn1c(N)nc2ccc(-c3[nH]c(C(C)(C)C)nc3-c3ccc(F)cc3)nc21 [ralimetinib]
Summary of the method: as §1

[2] = compound: CC(C)(O)CC(=O)NCCn1ccc2ncnc(Nc3ccc(Oc4cccc(C(F)(F)F)c4)c(Cl)c3)c21
Summary of the method: as §1

[3] = compound: CC(C)C1=C2N=C(C=C(N2N=C1)NCC3=CC=CC=C3)NCCCCCCN
Summary of the method: as §1

[4] = compound: CC1=C(C(CC(=O)N1)C2=CC=C(C=C2)C(F)(F)F)C(=O)NC3=C(C=C4C(=C3)C=NN4)F
Summary of the method: as §1

[5] = compound: CC1=C(C2=C(C=C1)C(=O)C3=CC=CC=C3N2CCCN)C
Summary of the method: as §1

[6] = compound: CC1=C(C=C(C=C1)NC(=O)C2=CC(=CC=C2)C(C)(C)C#N)NC3=CC4=C(C=C3)N=CN(C4=O)C
Summary of the method: as §1

[7] = compound: CC1=C(C=C(C=C1)NC(=O)C2=CC(=CC=C2)N(C)C)NC(=O)C3=CC=C(C=C3)O
Summary of the method: as §1

[8] = compound: CC1=CC=C(C=C1)SC2=C3C=C(SC3=CN=C2)C(=O)N
Summary of the method: as §1

Measured: log2 fold change

PRIM1 (UniProt P49642)
inactive: ibrutinib -0.016 | [1] 0.014 | ralimetinib 0.056 | [2] 0.056 | [3] 0.016 | [4] 0.027 | [5] -0.019 | [6] 0.015 | [7] 0.011 | [8] 0.02

PRPF6 (UniProt O94906)
inactive: ibrutinib 0 | [1] 0 | ralimetinib 0.038 | [2] 0.022 | [3] 0.005 | [4] -0.008 | [5] 0.001 | [6] -0.022 | [7] 0.053 | [8] 0.007

PPIL2 (UniProt Q13356)
Chain of UniProt Q13356 (Q13356 whole entry, looked up): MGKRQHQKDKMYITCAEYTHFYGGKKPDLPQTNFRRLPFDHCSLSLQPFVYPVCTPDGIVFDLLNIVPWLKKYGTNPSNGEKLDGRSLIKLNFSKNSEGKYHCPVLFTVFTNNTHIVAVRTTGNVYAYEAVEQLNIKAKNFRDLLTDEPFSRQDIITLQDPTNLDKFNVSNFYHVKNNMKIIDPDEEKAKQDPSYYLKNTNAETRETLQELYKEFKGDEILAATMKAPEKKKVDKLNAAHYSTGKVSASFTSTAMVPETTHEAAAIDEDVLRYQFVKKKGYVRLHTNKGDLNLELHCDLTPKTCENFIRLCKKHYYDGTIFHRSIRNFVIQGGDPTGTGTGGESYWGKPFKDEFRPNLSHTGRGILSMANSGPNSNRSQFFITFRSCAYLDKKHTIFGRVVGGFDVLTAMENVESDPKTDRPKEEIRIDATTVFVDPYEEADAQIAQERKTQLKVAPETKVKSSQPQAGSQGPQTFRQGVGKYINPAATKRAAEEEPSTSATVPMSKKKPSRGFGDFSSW
inactive: ibrutinib -0.002 | [1] -0.003 | ralimetinib 0.02 | [2] 0.025 | [3] 0.046 | [4] 0.011 | [5] -0.017 | [6] 0.033 | [7] 0.003 | [8] 0.005

PTGS1 isoform 6 (UniProt P23219)
Chain of UniProt P23219 (P23219 whole entry, looked up): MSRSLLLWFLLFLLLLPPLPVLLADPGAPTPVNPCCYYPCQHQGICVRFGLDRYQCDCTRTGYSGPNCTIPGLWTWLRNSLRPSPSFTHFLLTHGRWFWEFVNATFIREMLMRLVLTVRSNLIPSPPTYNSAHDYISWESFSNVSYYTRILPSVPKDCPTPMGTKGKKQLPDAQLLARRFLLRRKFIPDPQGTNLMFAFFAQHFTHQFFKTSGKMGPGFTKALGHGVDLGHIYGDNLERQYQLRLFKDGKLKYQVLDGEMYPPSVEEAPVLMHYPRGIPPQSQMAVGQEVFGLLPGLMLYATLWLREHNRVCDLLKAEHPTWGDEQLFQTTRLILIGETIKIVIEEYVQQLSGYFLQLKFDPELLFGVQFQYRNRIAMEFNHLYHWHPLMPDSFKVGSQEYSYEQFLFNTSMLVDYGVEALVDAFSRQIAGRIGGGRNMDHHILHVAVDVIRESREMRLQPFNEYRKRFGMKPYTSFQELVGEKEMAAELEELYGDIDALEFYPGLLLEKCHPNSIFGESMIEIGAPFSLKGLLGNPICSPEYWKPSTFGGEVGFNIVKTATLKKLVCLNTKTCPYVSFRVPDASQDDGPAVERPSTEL
inactive: ibrutinib 0.109 | [1] 0.022 | ralimetinib -0.001 | [2] -0.075 | [3] -0.043 | [4] 0.023 | [5] -0.039 | [6] 0.023 | [7] -0.011 | [8] -0.026

PI4KA (UniProt P42356)
inactive: ibrutinib 0.012 | [1] 0.119 | ralimetinib 0.011 | [2] -0.073 | [3] -0.045 | [4] 0 | [5] -0.039 | [6] 0.032 | [7] 0.04 | [8] -0.002

PWP2 (UniProt Q15269)
inactive: ibrutinib 0.003 | [1] -0.021 | ralimetinib 0.048 | [2] 0.027 | [3] 0.009 | [4] 0.037 | [5] -0.014 | [6] -0.035 | [7] 0.018 | [8] 0.015

PIKFYVE (UniProt Q9Y2I7)
inactive: ibrutinib 0.019 | [1] -0.012 | ralimetinib 0.011 | [2] -0.012 | [3] 0 | [4] 0.042 | [5] 0.003 | [6] -0.044 | [7] 0.016 | [8] -0.004

PSMB9 (UniProt P28065)
inactive: ibrutinib -0.073 | [1] -0.196 | ralimetinib 0.052 | [2] -0.01 | [3] 0.011 | [4] 0.003 | [5] -0.047 | [6] 0.096 | [7] -0.027 | [8] -0.178

POLR3E (UniProt Q9NVU0)
inactive: ibrutinib 0.02 | [1] 0.018 | ralimetinib 0.043 | [2] -0.006 | [3] 0.029 | [4] 0.025 | [5] -0.021 | [6] -0.004 | [7] 0.003 | [8] 0.007

PIP4K2C (UniProt Q8TBX8)
inactive: ibrutinib 0.012 | [1] 0.277 | ralimetinib 0.039 | [2] -0.055 | [3] -0.055 | [4] -0.047 | [5] -0.027 | [6] 0.03 | [7] -0.027 | [8] -0.031

PYURF (UniProt Q96I23)
inactive: ibrutinib 0.189 | [1] -0.026 | ralimetinib -0.005 | [2] 0.079 | [3] 0.016 | [4] 0.058 | [5] -0.05 | [6] 0.084 | [7] 0.012 | [8] -0.026

PHKB isoform 3 (UniProt Q93100)
inactive: ibrutinib -0.004 | [1] 0.071 | ralimetinib 0.008 | [2] -0.052 | [3] -0.003 | [4] 0.008 | [5] -0.069 | [6] -0.019 | [7] 0.022 | [8] -0.049

PTPN6 isoform 4 (UniProt P29350)
Chain of UniProt P29350 (P29350 whole entry, looked up): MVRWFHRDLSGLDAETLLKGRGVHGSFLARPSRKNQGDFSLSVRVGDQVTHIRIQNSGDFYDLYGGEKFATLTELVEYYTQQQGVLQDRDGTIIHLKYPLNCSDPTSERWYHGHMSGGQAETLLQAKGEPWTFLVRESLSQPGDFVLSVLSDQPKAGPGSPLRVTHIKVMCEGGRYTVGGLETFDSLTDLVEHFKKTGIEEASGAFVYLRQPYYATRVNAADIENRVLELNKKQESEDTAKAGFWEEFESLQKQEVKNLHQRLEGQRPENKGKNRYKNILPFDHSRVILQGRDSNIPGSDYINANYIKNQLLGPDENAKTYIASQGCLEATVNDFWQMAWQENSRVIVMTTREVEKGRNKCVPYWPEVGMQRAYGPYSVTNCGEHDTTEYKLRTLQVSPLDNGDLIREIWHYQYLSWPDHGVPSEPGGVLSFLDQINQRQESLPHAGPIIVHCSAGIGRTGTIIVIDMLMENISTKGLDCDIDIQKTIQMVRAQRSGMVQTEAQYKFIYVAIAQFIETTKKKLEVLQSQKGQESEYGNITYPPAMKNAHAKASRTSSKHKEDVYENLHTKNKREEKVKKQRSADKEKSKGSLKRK
inactive: ibrutinib 0.051 | [1] -0.077 | ralimetinib 0.045 | [2] -0.026 | [3] 0.019 | [4] 0 | [5] -0.081 | [6] -0.031 | [7] 0.011 | [8] 0.054

PRKACA (UniProt P17612)
active: [1] 0.767
inactive: ibrutinib 0.021 | ralimetinib 0.029 | [2] -0.106 | [3] -0.045 | [4] 0.059 | [5] -0.046 | [6] -0.118 | [7] -0.008 | [8] -0.057

PPME1 isoform 4 (UniProt Q9Y570)
Chain of UniProt Q9Y570 (Q9Y570 whole entry, looked up): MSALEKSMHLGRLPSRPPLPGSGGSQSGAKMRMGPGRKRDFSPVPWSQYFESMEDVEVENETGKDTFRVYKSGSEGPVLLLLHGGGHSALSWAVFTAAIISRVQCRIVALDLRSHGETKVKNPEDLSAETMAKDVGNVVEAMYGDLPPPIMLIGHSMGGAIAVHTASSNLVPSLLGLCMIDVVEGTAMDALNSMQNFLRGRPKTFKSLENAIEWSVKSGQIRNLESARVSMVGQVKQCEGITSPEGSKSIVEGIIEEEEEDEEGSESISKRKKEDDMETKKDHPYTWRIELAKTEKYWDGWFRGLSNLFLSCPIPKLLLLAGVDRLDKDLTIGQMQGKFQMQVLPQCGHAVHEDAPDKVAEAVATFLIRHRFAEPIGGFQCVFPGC
inactive: ibrutinib 0.042 | [1] 0.009 | ralimetinib 0.008 | [2] 0.018 | [3] -0.001 | [4] -0.021 | [5] -0.004 | [6] -0.011 | [7] -0.023 | [8] 0.012

PRIM2 (UniProt P49643)
Chain of UniProt P49643 (P49643 whole entry, looked up): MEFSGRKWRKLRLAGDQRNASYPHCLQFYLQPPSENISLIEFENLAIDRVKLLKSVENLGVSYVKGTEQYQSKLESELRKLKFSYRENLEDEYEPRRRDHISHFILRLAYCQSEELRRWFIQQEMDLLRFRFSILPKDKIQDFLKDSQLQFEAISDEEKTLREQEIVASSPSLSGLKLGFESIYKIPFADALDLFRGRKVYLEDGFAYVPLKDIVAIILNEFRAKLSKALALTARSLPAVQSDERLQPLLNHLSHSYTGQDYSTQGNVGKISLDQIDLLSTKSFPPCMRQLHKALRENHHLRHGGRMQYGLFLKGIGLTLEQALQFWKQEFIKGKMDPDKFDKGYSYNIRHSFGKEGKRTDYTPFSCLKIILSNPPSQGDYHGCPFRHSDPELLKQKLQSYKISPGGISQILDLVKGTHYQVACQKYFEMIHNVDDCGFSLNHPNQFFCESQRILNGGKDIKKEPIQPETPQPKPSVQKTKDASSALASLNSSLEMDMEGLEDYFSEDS
inactive: ibrutinib 0.067 | [1] -0.05 | ralimetinib 0.041 | [2] -0.025 | [3] -0.001 | [4] 0.015 | [5] -0.043 | [6] 0.028 | [7] 0.054 | [8] 0.009

PRC1 (UniProt O43663)
Chain of UniProt O43663 (O43663 whole entry, looked up): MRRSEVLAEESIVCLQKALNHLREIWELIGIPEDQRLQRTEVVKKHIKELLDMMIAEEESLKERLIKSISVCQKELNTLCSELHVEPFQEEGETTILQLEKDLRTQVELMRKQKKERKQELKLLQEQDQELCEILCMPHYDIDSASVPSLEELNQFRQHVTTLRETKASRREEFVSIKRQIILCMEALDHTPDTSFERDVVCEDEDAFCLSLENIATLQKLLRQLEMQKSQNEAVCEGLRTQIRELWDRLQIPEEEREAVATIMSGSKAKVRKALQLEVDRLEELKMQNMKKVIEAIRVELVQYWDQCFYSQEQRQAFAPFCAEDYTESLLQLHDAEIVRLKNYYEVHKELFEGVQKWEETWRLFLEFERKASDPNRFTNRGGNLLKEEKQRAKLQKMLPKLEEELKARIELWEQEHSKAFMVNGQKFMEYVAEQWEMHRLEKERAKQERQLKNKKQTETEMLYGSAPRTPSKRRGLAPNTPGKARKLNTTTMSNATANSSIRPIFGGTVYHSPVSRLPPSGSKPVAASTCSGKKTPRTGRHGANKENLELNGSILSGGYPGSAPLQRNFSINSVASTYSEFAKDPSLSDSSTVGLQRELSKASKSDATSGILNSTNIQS
inactive: ibrutinib -0.007 | [1] 0.009 | ralimetinib -0.016 | [2] 0.01 | [3] 0.01 | [4] 0.039 | [5] -0.006 | [6] 0.025 | [7] 0.021 | [8] 0.059

PIGO (UniProt Q8TEQ8)
inactive: ibrutinib 0.093 | [1] 0.016 | ralimetinib -0.039 | [2] -0.013 | [3] -0.068 | [4] -0.041 | [5] -0.05 | [6] -0.1 | [7] -0.047 | [8] -0.158

PTK2B (UniProt Q14289)
inactive: ibrutinib 0.014 | [1] 0.073 | ralimetinib -0.04 | [2] -0.072 | [3] -0.005 | [4] -0.039 | [5] -0.001 | [6] -0.049 | [7] 0.013 | [8] -0.022

PSTPIP2 (UniProt Q9H939)
Chain of UniProt Q9H939 (Q9H939 whole entry, looked up): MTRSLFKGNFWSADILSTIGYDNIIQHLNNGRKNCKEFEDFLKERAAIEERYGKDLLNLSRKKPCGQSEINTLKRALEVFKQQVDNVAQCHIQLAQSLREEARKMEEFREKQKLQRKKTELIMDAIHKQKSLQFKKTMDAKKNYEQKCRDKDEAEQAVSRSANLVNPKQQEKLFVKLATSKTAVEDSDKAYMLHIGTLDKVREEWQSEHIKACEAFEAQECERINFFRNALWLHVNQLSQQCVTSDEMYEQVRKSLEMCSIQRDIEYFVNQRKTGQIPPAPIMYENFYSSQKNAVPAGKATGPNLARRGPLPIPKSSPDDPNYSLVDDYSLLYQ
inactive: ibrutinib -0.019 | [1] -0.037 | ralimetinib -0.024 | [2] 0.012 | [3] 0.001 | [4] -0.049 | [5] -0.037 | [6] 0.022 | [7] -0.001 | [8] -0.034

PGPEP1 (UniProt Q9NXJ5)
inactive: ibrutinib -0.051 | [1] 0.02 | ralimetinib -0.013 | [2] 0.013 | [3] 0.043 | [4] -0.078 | [5] 0.015 | [6] 0.123 | [7] -0.034 | [8] -0.053

PRKD3 (UniProt O94806)
inactive: ibrutinib -0.112 | [1] 0.054 | ralimetinib -0.164 | [2] -0.052 | [3] 0.03 | [4] 0.039 | [6] -0.068 | [7] -0.022 | [8] -0.077

PUS1 (UniProt Q9Y606)
Chain of UniProt Q9Y606 (Q9Y606 whole entry, looked up): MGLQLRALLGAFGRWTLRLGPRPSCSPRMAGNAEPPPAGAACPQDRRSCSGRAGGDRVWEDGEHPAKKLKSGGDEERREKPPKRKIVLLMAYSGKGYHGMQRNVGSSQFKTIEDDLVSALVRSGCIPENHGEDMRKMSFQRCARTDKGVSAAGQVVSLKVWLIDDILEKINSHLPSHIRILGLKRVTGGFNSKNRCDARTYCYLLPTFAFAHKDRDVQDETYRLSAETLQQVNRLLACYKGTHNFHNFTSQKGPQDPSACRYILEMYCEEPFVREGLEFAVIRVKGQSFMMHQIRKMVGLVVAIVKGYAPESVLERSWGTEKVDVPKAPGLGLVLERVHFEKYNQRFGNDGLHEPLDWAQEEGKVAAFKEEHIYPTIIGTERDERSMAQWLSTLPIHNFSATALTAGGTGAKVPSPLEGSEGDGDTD
inactive: ibrutinib 0.006 | [1] 0.004 | ralimetinib 0.013 | [2] -0.006 | [3] 0.005 | [4] -0.009 | [5] -0.032 | [6] 0.028 | [7] 0.031 | [8] -0.021

PHKA1 (UniProt P46020)
inactive: ibrutinib -0.045 | [1] 0.012 | ralimetinib 0.03 | [2] -0.031 | [3] -0.053 | [4] 0.004 | [5] -0.019 | [6] -0.005 | [7] 0.032 | [8] 0.003

PICALM (UniProt H0YEH1)
inactive: ibrutinib -0.077 | [1] 0.009 | ralimetinib -0.035 | [2] -0.039 | [3] 0.05 | [4] 0.003 | [5] 0.014 | [6] -0.024 | [7] 0.012 | [8] -0.091

PRKCSH (UniProt P14314)
Chain of UniProt P14314 (P14314 whole entry, looked up): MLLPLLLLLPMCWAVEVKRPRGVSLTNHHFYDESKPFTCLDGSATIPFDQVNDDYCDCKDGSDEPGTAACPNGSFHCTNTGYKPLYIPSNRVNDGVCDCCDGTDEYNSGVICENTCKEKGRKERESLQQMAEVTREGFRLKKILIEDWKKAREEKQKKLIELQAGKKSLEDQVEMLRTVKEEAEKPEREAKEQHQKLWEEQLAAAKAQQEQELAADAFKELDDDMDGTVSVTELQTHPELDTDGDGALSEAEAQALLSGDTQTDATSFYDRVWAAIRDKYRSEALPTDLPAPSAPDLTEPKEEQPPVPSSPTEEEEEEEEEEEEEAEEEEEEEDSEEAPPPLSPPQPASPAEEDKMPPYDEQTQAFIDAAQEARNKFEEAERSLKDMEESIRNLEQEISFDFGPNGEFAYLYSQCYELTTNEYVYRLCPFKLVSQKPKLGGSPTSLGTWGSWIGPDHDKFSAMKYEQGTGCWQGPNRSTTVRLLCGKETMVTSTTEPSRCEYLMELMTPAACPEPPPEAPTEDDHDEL
inactive: ibrutinib -0.008 | [1] 0.01 | ralimetinib 0.007 | [2] 0.019 | [3] -0.026 | [4] -0.004 | [5] 0.047 | [6] -0.057 | [7] 0.001 | [8] 0

PRMT7 (UniProt Q9NVM4)
inactive: ibrutinib 0.043 | [1] -0.016 | ralimetinib 0.042 | [2] -0.01 | [3] 0.017 | [4] 0 | [5] -0.008 | [6] 0.013 | [7] 0.031 | [8] 0.008

PTPN7 isoform 3 (UniProt P35236)
Chain of UniProt P35236 (P35236 whole entry, looked up): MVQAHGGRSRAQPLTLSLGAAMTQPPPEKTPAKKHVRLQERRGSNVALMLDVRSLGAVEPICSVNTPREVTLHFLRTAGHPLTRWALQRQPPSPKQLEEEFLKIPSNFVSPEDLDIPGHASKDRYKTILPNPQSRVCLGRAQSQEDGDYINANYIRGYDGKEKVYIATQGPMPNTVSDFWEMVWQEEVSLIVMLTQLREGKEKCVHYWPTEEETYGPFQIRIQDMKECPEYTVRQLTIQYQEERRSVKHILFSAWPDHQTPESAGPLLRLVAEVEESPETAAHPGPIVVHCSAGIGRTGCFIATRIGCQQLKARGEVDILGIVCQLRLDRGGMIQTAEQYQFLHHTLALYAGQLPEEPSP
inactive: ibrutinib 0.018 | [1] 0.027 | ralimetinib 0.066 | [2] -0.021 | [3] -0.044 | [4] -0.023 | [5] -0.053 | [6] -0.07 | [7] 0.005 | [8] 0.032

PRRC2A (UniProt P48634)
active: [6] -0.26
inactive: ibrutinib 0.006 | [1] -0.014 | ralimetinib -0.01 | [2] -0.02 | [3] 0.002 | [4] 0.015 | [5] -0.003 | [7] 0.003 | [8] -0.026
